# The full ranking holds about 59,000 sequences; the median of the read-out is about -0.00055, and the lowest 2% start at about -2. Shown is part of a subset that was picked to be rich in the lowest values.
# Assay: Identification of proteins required for the processing of the EWS-FLI1 nascent transcript;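 also: robust z of luciferase light less the median z of siRNAs with the same seed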
# Settings: TC32 Ewing sarcoma NR0B1-luc vs CMV-luc (EWS-FLI1 target promoter against control promoter), 48 h; screened at 20 nM (by protocol)
# In short: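 Three siRNAs per gene, each in a separate well at 20 nM, were transfected into TC32 cells bearing either reporter construct. Luminescence was measured two days on, and per-gene comparison relied on seed-corrected Z values.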
row,Sequence,seed-corrected z-score
1,UUUGCUCCCACCAAAUACC against KLHDC1,1.18
2,UUGGUGGAUAUACUCAAUC against EXO5,-2.07
3,UGAUAACCCACAUUGAAGG against DEGS1,-0.494
4,UGAACUGCCUGGUCUGUCG against PDE6G,-0.214
5,UCAGGUGCAAAGCUACUGG against PARK2,-2.4
6,UAGUAGCAUAGUUCAGUGG against OR51T1,0.179
7,UAGCUUCGAAUAAACAUCC against FAM3D,-4.22
8,UCCUUGACGACAACUUUCC against LOC642677,-1.2
9,UCAGGAUGAUGUGUGGGAU against KRTAP5-11,-1.11
10,AUAAGAACAACAAAUACAC against C2CD4A,0.789
11,UAUACUCCCGCACAUAGCC against PI4KA,-0.673
12,UACACUUUCAAAAUCUCUC against ZNF845,0.844
13,UGGUUUUGUACACCUGCUG against TNP2,-0.158
14,UCAAGUGUAUCAGUUUUCG against KSR2,0.704
15,AUAAGGAUUACUAGUUUUG against CDK8,0.165
16,AACUCUUCACGUACUAGCC against PKD2,0.287
17,UACCUUAACCAUCCGAUGC against WDR6,0.132
18,UUGGUUUAAAGUUAAGUUG against C5orf63,-2.45
19,AACAGUUUCUGCAUUCUUC against PARG,-0.336
20,UUCGAUAUACCAGAACCGC against LPGAT1,-1.1
21,AAAGUCACGUUUUCCGCGC against RGS14,0.981
22,UUUAUGACCUCAUUAAGUC against LHCGR,0.284
23,UAAGUAUAACCAUCUGUUC against OR6C2,0.149

row,Sequence,seed-corrected z-score
1,UAAACCUCCACCUAAGAGC against ELP4,0.275
2,UUUAAGCAACCGUCGUUGG against RPS23P8,-9.97
3,AAAAGGACUAUGUACAGCC against SNRPB,-3.37
4,UACUUCUAUGUAGAGGUCC against AKIP1,-0.138
5,UACUCGCUCACCACAAAGG against SRSF4,-0.234
6,UGUAGUCACUUUCACAUUC against CCR2,-2.02
7,UUAUGGGCUCUGAUGACCG against DIP2C,0.0672
8,UACUUGUGAUCAUCUAGAC against PSMD1,-2.21
9,UUCUGUUCAAAUCCAUUGG against BUD13,-0.753
10,UUCUUUUUCAAACAGCUCU against ISY1,-1.17
11,UUACUUAGUCUUGUGGUGG against HIST1H2AJ,0.917
12,UGCUGAAACCUUGAUGUGC against CRTC3,1.11
13,UUCUUUACAGCAUGAGGGC against CCL25,0.424
14,UCGUCUAAAACCAGGAUGC against ABCC3,-0.496
15,UGAGUUACAGGGACCGAAG against LINC00944,-0.148
16,UUUAUUUAGACUUAUGAUC against PTH,-2.27
17,UUUCUUCACGUGGAUAGCC against GABRG2,0.574
18,UGUACGAUGAAGGUCAUGC against SLC34A2,-0.00732
19,UCUGGAUGGAGGUUUGUUC against SLC38A10,1.34
20,UCGUUUCUGUGCUCCGUCC against PCP2,0.0855
21,UCUGGAUUAACGGUGGUCU against NOVA1,-3.04
22,AGAGGUUGUACAUUCUUCG against SESN2,-2.47
23,UUUGGUUUGGAAAAGGUAC against KMT5A,0.072

row,Sequence,seed-corrected z-score
1,UGUCGUCAAAGUAUAAUCG against ETV5,-2.12
2,AAAGGGACACUGAUUCAGU against TRAM1,-2.59
3,UAUGGUUAGACCGCUUUCG against KIAA0408,0.0809
4,UAAUCGUUUCUACAAGAUC against ATF7IP,-2.43
5,UACACUUGAGUUGACGACC against LOC642335,0.105
6,UAAGAUAUCUGACCACUAG against ZNF620,0.641
7,AAGGUGGUAGGCACUUUGG against MAVS,-2.67
8,UCAAACACGAUGGAGGUCC against SLC29A4,-0.131
9,UCUGUUCAAUACUUAAACC against PRUNE2,-0.544
10,UAAGCUUUUAUUGUGAAUG against GRP,-2.97
11,UACCCAUAUAUUUAAAGCC against PQLC3,0.395
12,AAAUCUUACAGACUGGUUC against BEX1,-0.486
13,AGACCUUAUACAGAGCUGC against CAPG,0.432
14,UGAUCAUCAGCGGUGAGGC against HMGB3P19,-1.07
15,AAAGUAAUAGAAGUGUUUG against MOB3B,0.429
16,UUGAGUCUUAGCAAUGUGA against KIAA0895L,-0.000345
17,UUCCUCGUAGGUCCACUCG against ARID3C,-0.393
18,UGUUGUAGGAAUAGCCUGG against PITX2,-2.28
19,UCCCUUCACAAAGAAAGAG against TLDC2,0.201
20,AGAGGUCUGAGCACAGUUC against HSPA6,-1.34
21,UUCCUGCUUGCCUCUAUGG against USP17L9P,-0.281
22,UGAUUUCUGACCUCCAUUC against TMEM43,1.18
23,UUCUCGUGCACUGUCAAAG against SMU1,-3.77

row,Sequence,seed-corrected z-score
1,UCGCUUUCCUCCAGGGUAC against GNRH2,-0.382
2,UUCGUUUCGUCUCUUCUAG against ESCO1,1.44
3,AACUGGUUAUGGUAGUUGC against RMI2,-2.9
4,UGAUCUUGAACUGCACCAC against SUMO3,-0.708
5,UCUGUAAACAGCUUGAUGA against GLP1R,-0.289
6,UCAUAGGACCAGUCAAUGC against CPA2,0.13
7,UCCAAGAUGAUUCCUCUCC against ZNF557,-0.0489
8,UCCUGGAUACGCAACUUGA against C2orf68,-0.63
9,UUCUUUGCCUCGCUUAUUC against OLFML2B,0.806
10,UCAUUUCUAAGACCGCAUG against HNRNPUL1,-0.605
11,UAUCCUAAAAUCGCUGUUG against ARNTL2,-0.114
12,UCAAUCAUCCGUGAGUUGC against WBSCR22,0.315
13,UUUCGUAAUAUGCGGCCUC against ASPA,-0.032
14,UUGGUGUUGGGCAACUUGU against HOXB4,0.286
15,UGUUGUUCUUGACUGACUG against SNRPD2P1,-4.32
16,UUGUCUUUCCGGCUAAAGC against ZFP64,-1.36
17,UUAGAUCUUGAAAGAGUUC against ETV1,-0.0727
18,AUCGUAACAAGAAAGUUCC against RNF17,1.39
19,UGCUUGCUCGCAAAAGUCC against TSHZ1,0.387
20,UAGCUGUGAACAGUACCCG against MPL,-2.07
21,UCAUCUUCUUCCGUUGCCG against PPP1R1A,0.273
22,UUGGGCAUAUGUUUGCUGC against TACO1,0.306
23,AUAGUGACCACCCUCAAUC against SPTA1,0.293

row,Sequence,seed-corrected z-score
1,UCUAUGUUGACAACCUCUC against DSPP,2.05
2,UCGUUUUUGACUACCAGGG against PHKB,0.853
3,UUAUAACCACUGACUCUCC against MIPEPP3,0.124
4,UCAGGAGCAAAGCUUCUUC against VNN3,0.325
5,UGAUGAACUGGUUAUGAGG against LAPTM5,1.26
6,AAAGGUCAAUUCUUGAUGG against OR2L8,1.81
7,AAAGUUGCAGUUGGUCUCC against ZACN,-3.49
8,UUUAUUCUAAACACGUACU against RHBDD3,-0.246
9,UCAGGAUAUAGUUUAGGAC against TMEM144,0.846
10,UAAGUAACCCAAGUAUUGC against C2orf69,0.361
11,UUGGUAUUAUAACAGAUCC against ELMOD1,-9
12,ACAUCACAAAGUAUUAAUC against LOC643855,0.14
13,UGCGCUUACGCUUCUUACC against HIST1H2BB,-0.822
14,UAAAUAAUAUUGCACAUAC against FAM228A,0.618
15,AAACCAAACAAGGAUACCU against C20orf173,2.47
16,UUUGCCUAGACUAUGCUUG against PPARGC1B,-1.6
17,UAAGGCUCCAGCAUAACAG against MIR924HG,0.428
18,UCAGUAGGCAUUGGAGCGG against CEBPA,-0.0618
19,UAAUCCUGACUUUCAAUUG against PAGE3,-0.446
20,UUGCUGAACGCGAUGAUCU against PRDX2,0.201
21,UGUAGGAUCUGUCUCCAGG against LOC728587,-0.669
22,UCCGGUAAGACAUUCUCUG against EAPP,0.402
23,UGCUGCAAGAGGUUAUUCC against HAS1,0.441

row,Sequence,seed-corrected z-score
1,UCUGUUUUGAAGGACCUCU against ENTPD6,0.116
2,UUUGGUUUGAGCAGUCAAG against COMMD1,-2.03
3,UCAUCUAGAAGAAUAUUCU against SGK494,0.387
4,UGAUCUGUGACUGCUCUUC against AP2M1,-2.2
5,AAUCUUCCCAUUCUCGUCC against NAA10,0.136
6,UUGUGGUUUAGGGUUUUCU against YBX1,-2.1
7,UUUCCGUCUGUCUUCUUCC against DCAF4,0.00663
8,UUCGAUAUUAGGGUAGCGG against SNRNP200,-1.21
9,UCAAUGCAAAGGAACACUC against ARFGAP3,-0.0755
10,UUUGAUAUUCAUAACGAUC against N4BP2L2,0.28
11,UAUCUGAGGAGUUCUGACC against SLC22A2,0.452
12,AUCUUUAUCAUUGGGCAGG against SCAF1,-0.941
13,AGACAUAACACUACGAGAC against GBA2,0.274
14,UGUUAUCCGAGUAUAAUAC against PSMD12,-2.56
15,UUCAUGACAAAGCUUGACC against PFN1P3,-0.053
16,UCAGUGUUGGACUCCAUGC against NR2E3,0.652
17,UGCACAUCCUUGUCUAUGC against SGSM2,0.184
18,UACCACAUUACACUCGUCU against NPM3,0.156
